In the supplement of paper PMC3545927:
The other results are listed elsewhere or left out. No count for the full screen is at hand.

Target: furin, P09958
Assay: furin cleavage Z-score vs untreated control; higher = more cleavage, active = 3.5 or more, inactive = 1 or less, 8 variable residues between constant flanks
Summary of the method: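 Purified furin digested bead-held 8-mer peptide–cDNA fusions at 1:10 enzyme:substrate in 0.01 ml of 50 mM HEPES pH 7.5 with CaCl2 and NaCl for 7.5, 15 or 30 min. The cleavage Z-score compares sequencing counts of released DNA with furin-free reactions on a log scale, with lowess adjustment and median absolute deviation scaling.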

furin, P09958, sequence (P09958 whole entry): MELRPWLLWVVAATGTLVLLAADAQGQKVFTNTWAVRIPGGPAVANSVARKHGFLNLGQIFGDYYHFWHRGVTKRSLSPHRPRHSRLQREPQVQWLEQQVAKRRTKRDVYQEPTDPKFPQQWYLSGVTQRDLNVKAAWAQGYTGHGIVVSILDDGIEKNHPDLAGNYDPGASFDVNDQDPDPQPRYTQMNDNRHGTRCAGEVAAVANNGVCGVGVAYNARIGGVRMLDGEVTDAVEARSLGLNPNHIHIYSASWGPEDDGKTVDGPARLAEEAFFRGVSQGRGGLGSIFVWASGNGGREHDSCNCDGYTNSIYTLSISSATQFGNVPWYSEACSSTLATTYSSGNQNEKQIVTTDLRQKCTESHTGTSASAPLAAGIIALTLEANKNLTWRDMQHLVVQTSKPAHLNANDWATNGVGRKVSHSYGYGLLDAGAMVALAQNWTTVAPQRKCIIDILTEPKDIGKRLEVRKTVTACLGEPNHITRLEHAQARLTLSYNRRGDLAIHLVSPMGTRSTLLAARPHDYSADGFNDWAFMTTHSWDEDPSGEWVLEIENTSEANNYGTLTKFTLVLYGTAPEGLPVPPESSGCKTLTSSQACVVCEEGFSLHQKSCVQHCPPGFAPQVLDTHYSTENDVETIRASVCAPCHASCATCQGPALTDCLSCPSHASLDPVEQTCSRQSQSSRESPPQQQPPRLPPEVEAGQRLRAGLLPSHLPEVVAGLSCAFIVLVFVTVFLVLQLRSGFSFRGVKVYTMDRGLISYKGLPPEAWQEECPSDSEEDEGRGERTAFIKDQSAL

| Sequence | furin cleavage Z-score (7.5 min) | furin cleavage Z-score (15 min) | furin cleavage Z-score (30 min) |
| --- | --- | --- | --- |
| CAPDLGVRVCAGNASASA [HC1452] | -1.67 (inactive) | -0.653 (inactive) | -0.786 (inactive) |
| CARFRRDLVKAGNASASA [FS-1892] | 3.6 (active) | 6.06 (active) | 7.08 (active) |
| CARVFRQVEKAGNASASA [FS-2386] | -1.6 (inactive) | -2.06 (inactive) | -1.6 (inactive) |
| CARFDRSVEKAGNASASA [FS-2013] | 2.17 | 0.744 (inactive) | 3.51 (active) |
| CARFRREVEKAGNASASA [FS-2490] | 9.16 (active) | 8.26 (active) | 9.23 (active) |
| CARFDRSSGPAGNASASA [FS-3220] | -0.295 (inactive) | 1.66 | 0.428 (inactive) |
| CARNIRSGVHAGNASASA [FS-3006] | -0.391 (inactive) | -0.599 (inactive) | -0.61 (inactive) |
| CAEVVTSTWNAGNASASA [HC2261] | -0.954 (inactive) | 1.01 | 0.548 (inactive) |
| CAGGVVLVGLAGNASASA [HC570] | -0.221 (inactive) | 0.261 (inactive) | -0.661 (inactive) |
| CAGDSRQRRLAGNASASA [FS-424] | -0.0244 (inactive) | 0.999 (inactive) | 0.163 (inactive) |
| CAWQRRLRRLAGNASASA [FS-895] | 3.85 (active) | 5.94 (active) | 6.13 (active) |
| CALPSRLRRMAGNASASA [FS-55] | 9.43 (active) | 11.4 (active) | 8.99 (active) |
| CAFLTRLRRPAGNASASA [FS-769] | -0.966 (inactive) | -0.023 (inactive) | 0.341 (inactive) |
| CALPSRETRYAGNASASA [FS-1364] | 2.17 | 1.29 | -0.268 (inactive) |
| CASRGRLRRLAGNASASA [FS-1572] | 4.39 (active) | 6.32 (active) | 6.52 (active) |
| CAEPRRQRRLAGNASASA [FS-1118] | 3.93 (active) | 4.47 (active) | 4.27 (active) |
| CAPRWIWFCLAGNASASA [HC1655] | 2.54 | 0.216 (inactive) | 2.32 |
| CADYEPPVVHAGNASASA [HC1313] | -0.331 (inactive) | -1.03 (inactive) | 0.818 (inactive) |
| CAKKSRKSRPAGNASASA [FS-43] | -1.56 (inactive) | -0.706 (inactive) | -1.33 (inactive) |
| CAKKSRAERKAGNASASA [FS-676] | -0.262 (inactive) | -0.389 (inactive) | 0.536 (inactive) |
| CARKKRVHFHAGNASASA [FS-2271] | -0.215 (inactive) | -0.15 (inactive) | 0.343 (inactive) |
| CARKKRSGRHAGNASASA [FS-2968] | 8.42 (active) | 11.9 (active) | 8.64 (active) |
| CAKKSRSGRHAGNASASA [FS-1635] | 1.49 | 3.83 (active) | 4.08 (active) |
| CAYGMWPLLLAGNASASA [HC556] | 1.73 | 0.0218 (inactive) | -0.323 (inactive) |
| CATTPCSGHWAGNASASA [HC1915] | -0.316 (inactive) | 1.87 | 0.16 (inactive) |
| CAAHGIDPNIAGNASASA [HC796] | -0.768 (inactive) | -0.681 (inactive) | 0.0731 (inactive) |
| CATTPCDGSWAGNASASA [HC72] | 0.037 (inactive) | 1.11 | 0.507 (inactive) |
